From PubChem BioAssay (Tox21) come the findings set out here.

Test [1] in a line: qHTS assay to identify small molecule agonists of the sonic hedgehog signaling (Shh) pathway (AID 1259368; calls by dose curve;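 note: NIH/3T3-derived 3T3Gli1-Luc cells carrying a stable Gli1-driven firefly luciferase reporter; series mostly up to about 92 µM; nearly all actives have a fitted effect of over 15% in size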). In a few lines: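 Mouse fibroblast (NIH/3T3) reporter cells with stably integrated Gli1-Luc were treated 24 hr with compound; firefly luciferase luminescence served as the read-out.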
Background: Quantitative high-throughput screening tests each substance at several concentrations.

A short description of test [2]: qHTS assay to identify small molecule antagonists of the sonic hedgehog signaling (Shh) pathway (AID 1259369; calls by dose curve; note: nearly all actives have a fitted effect of over 45% in size; note: potency is the fitted concentration of half-maximal effect). In a few lines:
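Conditioned medium drives Shh signalling in 3T3Gli1-Luc cells; compounds in DMSO co-applied, 24hr at 37 C, then luciferase luminescence.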

The target in test [3] is Estrogen receptor beta (Homo sapiens) (UniProt Q92731). The experiment in a line: qHTS assay to identify small molecule agonists of the estrogen receptor beta (ER-beta) signaling pathway (AID 1259377; active = well fitted activation curve with a large enough effect in the signal ratio in the repeat runs, not every such curve was filed as active; the % refers to the signal ratio). In a few lines:
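Reporter cells (HEK293T, ER-beta-UAS-bla) receive compounds or DMSO after a 6 hr pre-incubation. They then incubate 16 hr at 37C/5% CO2, and fluorescence from LiveBLAzer B/G substrate is measured after 2 hours at room temperature.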

For test [4] the target is unchanged. Put plainly: qHTS assay to identify small molecule antagonists of the estrogen receptor beta (ER-beta) signaling pathway (AID 1259378; active = well fitted inhibition curve with a large enough effect in the signal ratio in the repeat runs, not every such curve was filed as active; the % refers to the signal ratio). The procedure, abridged: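 ER-beta-UAS-bla HEK293T (GripTite) cells in 2% charcoal-stripped FBS medium were preincubated 6 hr at 37C, dosed with compound, then stimulated with 1 nM E2 (final) for 16 hr; beta-lactamase reporter read by B/G FRET fluorescence after 2 hr substrate loading.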

A short description of test [5]: qHTS assay to identify small molecule agonists of the estrogen receptor beta (ER-beta) signaling pathway - cell viability counter screen (AID 1259380). Note: nearly all actives have a fitted effect of over 30% in size. In a few lines: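 Cells used were ER-beta-UAS-bla HEK293T in medium with 2% charcoal-stripped FBS. They were treated for 16 hr at 37C. Viability came from CellTiter-Glo luminescence.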
The nature of test [6]: qHTS assay to identify small molecule antagonists of the estrogen receptor beta (ER-beta) signaling pathway - cell viability counter screen (AID 1259382). Note: series mostly up to about 92 µM; nearly all actives have a fitted effect of over 55% in size. In a few lines:
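Agonist-stimulated (1nM E2) ER-beta-UAS-bla HEK293T cells are incubated with library compounds for 16 hr at 37C. Cell viability is then assessed in the reporter-assay wells by adding CellTiter-Glo and reading luminescence after 30 min.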

Test [7] can be described thus: qHTS assay to identify small molecule agonists or antagonists of the thyroid stimulating hormone receptor (TSHR) signaling pathway - wild type cell line counter screen (AID 1259384; calls by dose curve). In a few lines:
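Wild-type HEK293 cells were plated 18 h at 37 C/5% CO2, pin-dosed with compound plus Ro20-1724 medium, held 30 min at room temperature, then given cAMP-d2 and anti-cAMP-cryptate; fluorescence was read after 1 h. Fifteen concentrations, triplicate.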

The target in test [8] is Thyrotropin receptor (Homo sapiens) (UniProt P16473). The experiment in a line: qHTS assay to identify small molecule antagonists of the thyroid stimulating hormone receptor (TSHR) signaling pathway (AID 1259385; calls by dose curve; note: nearly all actives have a fitted effect of over 20% in size). The procedure, abridged: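 TSHR-HEK293 cells were plated and held 18 h at 37C/5% CO2, then given compound plus Ro20-1724 and stimulated with TSH at 1.5 ng/mL final. After 30 min at room temperature, cAMP was detected with cAMP-d2/anti-cAMP-cryptate (1 h) by fluorescence.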
Sequence of Thyrotropin receptor (Homo sapiens) (P16473 whole entry, looked up): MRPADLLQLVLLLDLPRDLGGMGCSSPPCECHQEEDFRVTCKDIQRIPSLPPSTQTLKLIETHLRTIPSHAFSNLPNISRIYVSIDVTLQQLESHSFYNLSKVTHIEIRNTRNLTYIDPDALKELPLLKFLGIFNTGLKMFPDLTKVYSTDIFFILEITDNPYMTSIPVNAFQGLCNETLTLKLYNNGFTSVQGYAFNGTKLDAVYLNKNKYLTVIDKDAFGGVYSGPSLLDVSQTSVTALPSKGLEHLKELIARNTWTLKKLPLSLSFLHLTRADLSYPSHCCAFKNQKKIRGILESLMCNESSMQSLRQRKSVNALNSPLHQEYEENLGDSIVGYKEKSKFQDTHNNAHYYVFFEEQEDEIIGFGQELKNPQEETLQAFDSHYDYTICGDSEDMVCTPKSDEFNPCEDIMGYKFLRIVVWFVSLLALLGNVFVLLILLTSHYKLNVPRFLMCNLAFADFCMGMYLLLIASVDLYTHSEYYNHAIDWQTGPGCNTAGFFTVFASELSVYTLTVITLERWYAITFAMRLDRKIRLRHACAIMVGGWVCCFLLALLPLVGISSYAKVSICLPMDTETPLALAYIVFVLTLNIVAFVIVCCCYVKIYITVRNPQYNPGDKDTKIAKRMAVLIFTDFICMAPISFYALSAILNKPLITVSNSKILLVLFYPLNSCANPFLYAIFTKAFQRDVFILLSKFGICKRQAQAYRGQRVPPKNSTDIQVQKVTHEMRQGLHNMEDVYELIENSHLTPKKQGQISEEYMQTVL

Test [9] can be described thus: qHTS assay to identify small molecule agonists of the estrogen receptor alpha (ER-alpha) signaling pathway in the presence of an antagonist - cell viability counter screen (AID 1259386).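 Note: series mostly up to about 92 µM; cells exposed to compounds for 22 h at 37 °C before the viability read; nearly all actives have a fitted effect of over 30% in size.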 The procedure, abridged:
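ICI-182,780 at 10.0nM final accompanies the compound titration (15 concentrations, 22hr, 37C) on VM7Luc4E2 cells. The CellTiter-Fluor fluorescence readout runs in the same wells as the luciferase assay.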

Test [10] concerns the target Progesterone receptor (Homo sapiens) (UniProt P06401). The experiment in a line: qHTS assay to identify small molecule agonists of the progesterone receptor (PR) signaling pathway (AID 1346784; calls by dose curve; note: nearly all actives have a fitted effect of over 30% in size). In a few lines: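 Reporter assay, GripTite PR-UAS-bla HEK 293T cells: 16 hr exposure to DMSO-dissolved compounds at 37C, 5% CO2, in steroid-depleted (2% charcoal-stripped FBS) medium; beta-lactamase measured by FRET fluorescence.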

Test [11] has the same target. The experiment in a line: qHTS assay to identify small molecule antagonists of the progesterone receptor (PR) signaling pathway (AID 1346795; active = well fitted inhibition curve with a large enough effect in the signal ratio in the repeat runs, not every such curve was filed as active; the % refers to the signal ratio; note: potency is the fitted concentration of half-maximal effect). The procedure, abridged:
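Stimulus R5020 at 1 nM final; cells HEK293T PR-UAS-bla; medium with 2% charcoal-stripped FBS; compound exposure 16 hr at 37C, 5% CO2; detection by FRET beta-lactamase substrate, 2 hr, room temperature.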

Test [12] can be described thus: qHTS assay to identify small molecule antagonists of the progesterone receptor (PR) signaling pathway - cell viability counter screen (AID 1346798). Note: series mostly up to about 92 µM; nearly all actives have a fitted effect of over 50% in size. In a few lines: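 In the same plates used for the beta-lactamase readout, cell viability of compound- and R5020-treated PR-UAS-bla HEK293T cells (16 hr, 37C) was assessed by CellTiter-Glo luminescence.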
A short description of test [13]: qHTS assay to identify small molecule agonists of the progesterone receptor (PR) signaling pathway - cell viability counter screen (AID 1346799; calls by dose curve; note: nearly all actives have a fitted effect of over 45% in size; note: potency is the fitted concentration of half-maximal effect). In a few lines: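 Multiplexed viability read: CellTiter-Glo luminescence, 30 min RT, following LiveBLAzer FRET measurement on PR-UAS-bla HEK293T cells exposed to compounds 16 hr.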
A short description of test [14]: qHTS assay to identify small molecule antagonists of the TGF-beta/Smad signaling pathway - cell viability counter screen (AID 1346824). Note: nearly all actives have a fitted effect of over 50% in size. In a few lines:
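SBE-bla HEK 293T cells were plated overnight at 37 C, then given compounds in DMSO plus TGF-beta1 (added as 0.25 ng/mL solution) for 5 hr. After the bla read, CellTiter-Glo was added to the same wells and luminescence read after 30 min at room temperature.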

Test [15] can be described thus: qHTS assay to identify small molecule agonists of the TGF-beta/Smad signaling pathway - cell viability counter screen (AID 1346829). Note: top concentration of the series differs between compounds; nearly all actives have a fitted effect of over 45% in size. The procedure, abridged: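 Here the cytotoxicity of library compounds is measured in SBE-bla HEK 293T cells treated for 5 hr, using CellTiter-Glo added to wells already read for the beta-lactamase reporter.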
Test [16] can be described thus: qHTS assay to identify small molecule agonists of the TGF-beta/Smad signaling pathway (AID 1346859; active = well fitted activation curve with a large enough effect in the signal ratio in the repeat runs, not every such curve was filed as active; the % refers to the signal ratio; note: series mostly up to about 77 µM). The procedure, abridged:
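Screening used HEK 293T SBE-bla cells at 4,000/well. Test agents: 5 hr, 37 C. Detection: FRET substrate, 2 hr RT, then excitation 405 nm with emissions at 460 and 530 nm.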

In test [17] the target is Thyrotropin-releasing hormone receptor (Homo sapiens) (UniProt P34981). Put plainly: qHTS assay to identify small molecule antagonists of the thyrotropin-releasing hormone receptor (TRHR) signaling pathway (AID 1346877; active = well fitted inhibition curve with a large enough effect in the repeat runs, not every such curve was filed as active; note: series mostly up to about 51 µM). In a few lines:
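Screening used HEK293 cells engineered with TRHR, with a brief 5 min room-temperature compound exposure preceding addition of TRH to 1 nM. The read-out was kinetic calcium-dye fluorescence, concentration-response from 15 doses in triplicate.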

The nature of test [18]: qHTS assay to identify small molecule agonists of the androgen receptor (AR) signaling pathway in the presence of an antagonist - cell viability counter screen (AID 1259379).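 Note: MDA-kb2 human breast cancer cells carrying an MMTV luciferase reporter; series mostly up to about 92 µM; nearly all actives have a fitted effect of over 25% in size.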 In a few lines: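 A CellTiter-Fluor read-out measured viability of MDA-kb2 reporter cells (MMTV promoter with AR and GR response elements). Treatment: nilutamide 3.0uM final with compounds at 15 concentrations, 16 hr, 37C, 0% CO2.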

Test [19] concerns the target Androgen receptor (Homo sapiens) (UniProt P10275). Put plainly: qHTS assay to identify small molecule agonists of the androgen receptor (AR) signaling pathway in the presence of an antagonist (AID 1259381; calls by dose curve; note: nearly all actives have a fitted effect of over 15% in size). In a few lines: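 Using human MDA-kb2 cells with an MMTV promoter–luciferase construct (AR and GR response elements), agonist activity is scored under 3.0uM nilutamide (final) co-treatment; 16hr incubation, 37C, luminescence readout via ONE-Glo.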

For test [20], the target named is Estrogen receptor (Homo sapiens) (UniProt P03372). The experiment in a line: qHTS assay to identify small molecule agonists of the estrogen receptor alpha (ER-alpha) signaling pathway in the presence of an antagonist (AID 1259383; calls by dose curve; note: top concentration of the series differs between compounds; nearly all actives have a fitted effect of over 15% in size). In a few lines: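 Using VM7Luc4E2 cells seeded 24hr before treatment, antagonist ICI-182,780 (10.0nM final) was added, followed by compounds at 15 concentrations. Plates incubated 22hr; ONE-Glo luminescence quantified reporter activity.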
Sequence of Estrogen receptor (Homo sapiens) (P03372 whole entry, looked up): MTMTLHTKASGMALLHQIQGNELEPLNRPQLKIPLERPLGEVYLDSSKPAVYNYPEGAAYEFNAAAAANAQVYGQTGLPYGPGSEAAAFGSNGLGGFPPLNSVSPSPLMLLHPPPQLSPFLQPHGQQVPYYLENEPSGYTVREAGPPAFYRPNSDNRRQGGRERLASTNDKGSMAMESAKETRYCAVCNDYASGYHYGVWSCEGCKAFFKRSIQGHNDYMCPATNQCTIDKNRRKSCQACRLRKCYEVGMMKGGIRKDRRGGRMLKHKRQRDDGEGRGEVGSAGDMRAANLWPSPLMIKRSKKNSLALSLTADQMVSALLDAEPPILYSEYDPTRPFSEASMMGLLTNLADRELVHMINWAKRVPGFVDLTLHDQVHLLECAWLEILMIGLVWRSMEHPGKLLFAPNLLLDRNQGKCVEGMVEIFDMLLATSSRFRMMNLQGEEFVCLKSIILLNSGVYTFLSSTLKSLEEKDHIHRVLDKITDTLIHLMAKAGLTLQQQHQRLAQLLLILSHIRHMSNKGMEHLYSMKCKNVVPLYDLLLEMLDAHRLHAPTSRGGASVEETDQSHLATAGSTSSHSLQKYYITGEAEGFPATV

Structures are written as SMILES. Where “and” joins values, the source holds several entries; their conditions need not be identical. Equal entries are not always repeated. Records with an inconclusive call do not appear. Calls of active or inactive are those of the source. Unless noted, calls come from the whole dose curve; as a rule, active = well fitted curve in the direction sought with a large enough effect in the repeat runs; inconclusive = weak or mixed curves; inactive = no such curve, though single readings can be large; an effect the other way counts as inactive or inconclusive.

Sequence of Progesterone receptor (Homo sapiens) (P06401 whole entry, looked up): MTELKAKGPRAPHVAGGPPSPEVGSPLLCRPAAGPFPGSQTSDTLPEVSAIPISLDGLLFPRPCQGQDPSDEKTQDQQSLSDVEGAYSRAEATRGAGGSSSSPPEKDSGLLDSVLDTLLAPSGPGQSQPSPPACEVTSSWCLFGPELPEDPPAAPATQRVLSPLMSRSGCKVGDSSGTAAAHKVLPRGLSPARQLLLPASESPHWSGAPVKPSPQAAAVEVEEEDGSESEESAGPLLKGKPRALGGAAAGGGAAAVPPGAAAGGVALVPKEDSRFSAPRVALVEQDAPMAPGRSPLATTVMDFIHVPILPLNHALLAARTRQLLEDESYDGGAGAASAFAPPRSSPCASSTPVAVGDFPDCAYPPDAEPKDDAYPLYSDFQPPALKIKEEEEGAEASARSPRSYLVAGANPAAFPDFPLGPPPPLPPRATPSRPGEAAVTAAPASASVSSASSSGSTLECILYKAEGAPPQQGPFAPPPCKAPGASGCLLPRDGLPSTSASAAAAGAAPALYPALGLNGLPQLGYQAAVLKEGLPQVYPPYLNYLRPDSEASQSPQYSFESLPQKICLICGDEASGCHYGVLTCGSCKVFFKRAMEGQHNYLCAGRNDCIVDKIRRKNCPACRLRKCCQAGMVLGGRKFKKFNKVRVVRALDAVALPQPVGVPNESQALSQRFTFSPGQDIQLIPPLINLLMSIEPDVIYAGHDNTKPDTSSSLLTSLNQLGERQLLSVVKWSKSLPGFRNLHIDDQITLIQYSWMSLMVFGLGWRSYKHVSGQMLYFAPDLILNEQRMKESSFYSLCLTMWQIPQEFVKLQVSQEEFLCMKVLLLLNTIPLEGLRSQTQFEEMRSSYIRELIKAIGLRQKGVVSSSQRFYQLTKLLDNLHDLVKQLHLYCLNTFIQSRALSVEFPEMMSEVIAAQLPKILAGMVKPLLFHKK
Sequence of Thyrotropin-releasing hormone receptor (Homo sapiens) (P34981 whole entry, looked up): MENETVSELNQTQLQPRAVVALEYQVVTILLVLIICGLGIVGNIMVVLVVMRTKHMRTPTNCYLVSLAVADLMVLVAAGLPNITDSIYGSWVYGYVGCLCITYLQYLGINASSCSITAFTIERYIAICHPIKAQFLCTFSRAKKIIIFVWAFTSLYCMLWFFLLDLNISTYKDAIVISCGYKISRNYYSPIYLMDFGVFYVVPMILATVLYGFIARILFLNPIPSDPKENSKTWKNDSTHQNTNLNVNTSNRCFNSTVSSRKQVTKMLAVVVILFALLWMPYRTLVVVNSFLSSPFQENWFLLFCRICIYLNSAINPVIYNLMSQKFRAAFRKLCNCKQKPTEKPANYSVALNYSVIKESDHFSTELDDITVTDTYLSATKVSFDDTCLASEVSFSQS
Sequence of Estrogen receptor beta (Homo sapiens) (Q92731 whole entry, looked up): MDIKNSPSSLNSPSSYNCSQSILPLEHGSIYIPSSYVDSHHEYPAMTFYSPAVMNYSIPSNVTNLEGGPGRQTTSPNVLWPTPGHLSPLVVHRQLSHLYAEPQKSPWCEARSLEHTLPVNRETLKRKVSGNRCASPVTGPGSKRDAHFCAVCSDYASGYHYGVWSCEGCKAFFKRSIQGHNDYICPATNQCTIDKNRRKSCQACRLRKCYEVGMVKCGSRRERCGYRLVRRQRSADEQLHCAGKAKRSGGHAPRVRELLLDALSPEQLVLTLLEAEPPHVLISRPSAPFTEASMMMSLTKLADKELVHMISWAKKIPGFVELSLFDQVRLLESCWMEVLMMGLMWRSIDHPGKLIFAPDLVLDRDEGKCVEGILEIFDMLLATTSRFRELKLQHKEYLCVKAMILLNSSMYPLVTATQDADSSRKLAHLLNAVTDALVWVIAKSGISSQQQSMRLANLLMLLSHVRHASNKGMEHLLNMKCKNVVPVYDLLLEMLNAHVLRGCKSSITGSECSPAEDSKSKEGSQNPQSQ
Sequence of Androgen receptor (Homo sapiens) (P10275 whole entry, looked up): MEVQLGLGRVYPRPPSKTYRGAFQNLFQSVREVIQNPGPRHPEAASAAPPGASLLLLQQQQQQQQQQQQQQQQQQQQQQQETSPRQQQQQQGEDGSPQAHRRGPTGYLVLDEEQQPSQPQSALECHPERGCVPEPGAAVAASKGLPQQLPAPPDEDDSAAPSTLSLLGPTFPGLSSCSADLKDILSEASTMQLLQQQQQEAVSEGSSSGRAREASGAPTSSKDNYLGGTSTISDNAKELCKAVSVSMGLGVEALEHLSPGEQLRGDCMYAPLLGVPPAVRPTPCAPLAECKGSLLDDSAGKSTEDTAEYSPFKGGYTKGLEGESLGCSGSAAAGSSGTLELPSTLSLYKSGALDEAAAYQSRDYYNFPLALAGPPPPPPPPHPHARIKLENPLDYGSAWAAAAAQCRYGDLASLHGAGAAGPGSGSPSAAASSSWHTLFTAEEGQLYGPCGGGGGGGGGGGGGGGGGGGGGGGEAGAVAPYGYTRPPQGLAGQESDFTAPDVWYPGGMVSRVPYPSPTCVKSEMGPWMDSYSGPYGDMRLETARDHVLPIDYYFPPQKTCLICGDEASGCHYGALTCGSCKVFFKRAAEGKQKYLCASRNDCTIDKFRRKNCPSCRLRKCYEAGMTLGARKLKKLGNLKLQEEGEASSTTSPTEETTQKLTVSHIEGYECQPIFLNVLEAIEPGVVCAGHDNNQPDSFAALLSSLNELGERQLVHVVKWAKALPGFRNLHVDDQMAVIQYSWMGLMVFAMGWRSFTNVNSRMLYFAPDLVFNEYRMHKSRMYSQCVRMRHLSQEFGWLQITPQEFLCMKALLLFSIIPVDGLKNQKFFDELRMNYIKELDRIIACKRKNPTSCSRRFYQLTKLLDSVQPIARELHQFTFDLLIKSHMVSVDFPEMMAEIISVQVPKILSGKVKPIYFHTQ

For `CCC(Cl)CCl` (centres undefined), the Potency result in test [1], in test [2], in test [3], in test [4], in test [5] and in [6] was “inactive” in each case. The Potency entry in [8], in test [9], in test [10], in test [11], in [12] and in [13] was “inactive” in each case. Besides, the Potency entry in test [14], in test [15] and in test [17] was “inactive” in each case. The result in [7] and in test [16] was inactive.

Take `CCOP(=O)(OCC)Oc1ccc([N+](=O)[O-])cc1`: the Potency result in [1], in [2], in test [3], in [4], in test [5] and in test [6] was “inactive” each time. Further, the Potency result in test [8], in test [9], in [12], in test [13], in test [14] and in test [15] was “inactive” in each case. For the same molecule, the result in [7] and in [16] was inactive. The Potency in [11] is 17.4 µM (active) and 17.2 µM (active).

For the molecule `CCCCN=C=O`, the Potency entry in test [1], in test [2], in test [3], in test [4], in test [18] and in test [5] was “inactive” each time. Moreover, the Potency entry in [6], in test [8], in [9], in [10], in test [11] and in test [13] was “inactive” in each case. In addition, the Potency entry in test [14], in test [15] and in test [17] was “inactive” in each case. For the same molecule, the result in [7] and in [16] was inactive.

Take `CC(C)(CCl)C(=O)Cl`: the Potency result in test [1], in [3], in [4], in test [5], in test [6] and in [8] was “inactive” throughout. In addition, the Potency entry in test [9], in test [10], in test [11], in [14], in [15] and in test [17] was “inactive” throughout. The Potency in test [2] was 12.2 µM (active); in [13], 48.5 µM (active). For the same molecule, the result in [7] and in test [16] was inactive.

With `COC(=O)C(Cl)C(=O)OC`, the Potency entry in [1], in test [2], in test [3], in test [4], in [5] and in test [6] was “inactive” each time. Also, the Potency result in [8], in test [9], in [10], in test [11], in [12] and in test [13] was “inactive” in each case. Moreover, the Potency result in test [14], in [15] and in test [17] was “inactive” in each case. For the same molecule, the molecule was classed as inactive in [7] and in test [16].

For the molecule `Oc1ccc(Cl)c(Cl)c1Cl`, the Potency entry in test [1], in [2], in [3], in [4], in test [18] and in test [6] was “inactive” each time. For the same molecule, the Potency entry in test [8], in test [9], in test [10], in test [14], in test [15] and in test [17] was “inactive” in each case. Besides, the result in test [7] and in test [16] was inactive.

Take `O=NN1CCCCCC1`: the Potency result in [1], in test [2], in test [18], in test [5], in [19] and in [6] was “inactive” each time. The Potency entry in [20], in test [8], in test [9], in test [10], in test [11] and in test [12] was “inactive” each time. For the same molecule, the Potency entry in test [13], in [14], in [15] and in test [17] was “inactive” throughout. Further, the outcome in [7] and in test [16] was inactive.
